High-throughput results from PubChem.
Only a selection was taken, and hits are over-represented in it overall.
14-3-3g Raf = 14-3-3 gamma protein interaction modulation; P61981; inhibition, % at 40 µM; FP, 14-3-3gamma / TMR-pS259-Raf peptide binding; 160,000 compounds, 0.19% hits; in the data active = inhibition above about 30%;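 note: 0% = protein plus tracer without compound and 100% = blank with tracer alone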
Target sequence (P61981 whole entry, looked up): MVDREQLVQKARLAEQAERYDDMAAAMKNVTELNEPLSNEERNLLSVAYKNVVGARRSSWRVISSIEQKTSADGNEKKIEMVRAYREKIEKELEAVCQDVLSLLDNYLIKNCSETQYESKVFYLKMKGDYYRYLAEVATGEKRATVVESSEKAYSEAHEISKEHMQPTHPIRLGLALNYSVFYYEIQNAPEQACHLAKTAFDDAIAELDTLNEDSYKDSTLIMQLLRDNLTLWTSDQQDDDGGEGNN
Active calls of the source: *.

What do the screens show for `O=C(c1ccccc1F)N1CCN(c2ccc([N+](=O)[O-])c(N3CCc4ccccc4C3)c2)CC1`?
14-3-3g Raf: -7

What do the screens show for `CC(C)(C)C1CCc2c(sc(NC(=O)c3cnn4c(C(F)(F)F)cc(-c5ccco5)nc34)c2C#N)C1` (stereo not given)?
14-3-3g Raf: -8

What do the screens show for `CC(=O)N1c2ccc(S(=O)(=O)CCC(=O)NCc3ccc(C)cc3)cc2CC1C` (stereo not given)?
14-3-3g Raf: 33*

What do the screens show for `Cn1c(=O)c(=O)n(C)c2cc(S(=O)(=O)NC3CCCCCC3)ccc21`?
14-3-3g Raf: -2

Results for Cc1cc(=O)oc2c(CN(CC(C)C)CC(C)C)c(O)ccc12 ?
14-3-3g Raf: -18

How did Cc1cccc(Nc2ccc3noc4c3c2C(=O)c2ccccc2-4)c1 do in these assays?
14-3-3g Raf: -126

What do the screens show for `O=C(CCN1C(=O)c2ccccc2C1=O)NCc1ccncc1`?
14-3-3g Raf: -1

Results for CCN1C2=C(C(=O)CC(C)(C)C2)C(c2ccc(O)cc2)C2=C1CC(C)(C)CC2=O ?
14-3-3g Raf: 102*

How did O=C(Nc1cccc(Cl)c1)c1cc(S(=O)(=O)NCc2ccccc2Cl)ccc1F do in these assays?
14-3-3g Raf: -3

Results for C=CCN(CC=C)C(=O)C[n+]1cccc(C(N)=O)c1 ?
14-3-3g Raf: 1

Results for O=C(CSc1nc2cc(Cl)ccc2s1)Nc1ccccc1F ?
14-3-3g Raf: -1

How did Cc1ccccc1CNC(=O)c1ccc(C2SCC(=O)N2Cc2ccccc2)cc1 (stereo not given) do in these assays?
14-3-3g Raf: -14

Results for COc1ccc(OC)c(-n2cnc3cc(C(=O)O)ccc32)c1 ?
14-3-3g Raf: -19

What do the screens show for `S=c1nc(Nc2ccc(Oc3ccc(Cl)cc3)cc2)c2ccccc2[nH]1`?
14-3-3g Raf: -14

Results for Cn1cnc2cc(NCc3ccccn3)ccc21 ?
14-3-3g Raf: 3

What do the screens show for `CCn1c(CSc2nc3ccccc3n2C)nc2ccccc21`?
14-3-3g Raf: 2

How did COCCOC(=O)C1=C(C)NC2=C(C(=O)C(C(=O)OC)C(C)C2)C1c1cccc([N+](=O)[O-])c1 (stereo not given) do in these assays?
14-3-3g Raf: 8

What do the screens show for `O=C(Nc1ccc(Cl)cc1)c1cc(S(=O)(=O)N2CCCCCC2)ccc1F`?
14-3-3g Raf: -1

How did CSc1nnc2c(n1)OC(c1ccncc1)Nc1ccccc1-2 (stereo not given) do in these assays?
14-3-3g Raf: -7

Results for CSc1nnc2c(n1)OC(c1ccccc1C)Nc1ccc(Br)cc1-2 (stereo not given) ?
14-3-3g Raf: 49*

How did CC1(C)CC(=O)C2=C(C1)N(Cc1ccccc1)C1=C(C(=O)CC(C)(C)C1)C2c1ccc(O)cc1 do in these assays?
14-3-3g Raf: -12

How did O=C(Nc1cc(C(=O)Nc2ccc(S(=O)(=O)O)cc2S(=O)(=O)O)cc(C(=O)Nc2ccc(S(=O)(=O)O)cc2S(=O)(=O)O)c1)Nc1cc(C(=O)Nc2ccc(S(=O)(=O)O)cc2S(=O)(=O)O)cc(C(=O)Nc2ccc(S(=O)(=O)O)cc2S(=O)(=O)O)c1 do in these assays?
14-3-3g Raf: 32*

Results for CSc1nnc2c3ccccc3n(Cc3ccccc3)c2n1 ?
14-3-3g Raf: -7

What do the screens show for `O=C(CSc1ccc2c3c(cccc13)C(=O)c1ccccc1-2)Nc1ccccc1`?
14-3-3g Raf: -95

How did N#Cc1c(/N=C/c2ccco2)sc2c1CCCCC2 do in these assays?
14-3-3g Raf: -7

How did CCC(=O)N1CCc2cc(S(=O)(=O)NCCN3CCCCC3C)ccc21 (stereo not given) do in these assays?
14-3-3g Raf: 0

Results for O=C(CN1C(=O)c2ccc([N+](=O)[O-])cc2C1=O)Nc1ccc(O)cc1C(=O)O ?
14-3-3g Raf: 37*

How did O=C(CN1C(=O)CSc2ccc(S(=O)(=O)N3CCOCC3)cc21)NCCN1CCN(c2ccccc2)CC1 do in these assays?
14-3-3g Raf: -13

How did Cc1cc([N+](=O)[O-])ccc1-c1ccc(C=Cc2ccc3cccc(O)c3n2)o1 do in these assays?
14-3-3g Raf: 144*

Results for COCCCNC(=O)CSc1ccc2c3c(cccc13)C(=O)c1ccccc1-2 ?
14-3-3g Raf: 105*

What do the screens show for `CCCc1ccc(-c2nc(NC(=O)C3CC(C)=C(C)CC3C(=O)O)sc2C)cc1` (stereo not given)?
14-3-3g Raf: -2

What do the screens show for `Cc1ccc(C)c(NC(=O)C2(C)CC3c4ccccc4C2c2ccccc23)c1` (stereo not given)?
14-3-3g Raf: 2

How did CCN(CC)S(=O)(=O)c1ccc2[nH]c3nc(SCc4cccc(F)c4)nnc3c2c1 do in these assays?
14-3-3g Raf: -1

What do the screens show for `O=C1c2ccccc2C(=O)c2c(I)cccc21`?
14-3-3g Raf: 3

What do the screens show for `COc1ccc(NC(=O)c2c(C)c(-c3ccc(C)cc3)nc3ccccc23)cc1`?
14-3-3g Raf: -21

What do the screens show for `CCCCCCSc1nnc2c(n1)OC(c1ccsc1)Nc1ccccc1-2` (stereo not given)?
14-3-3g Raf: -36

What do the screens show for `O=C(O)CCCNc1cc(N2CCCCCC2)c2noc3c2c1C(=O)c1ccccc1-3`?
14-3-3g Raf: 67*

How did O=C(NCc1cccs1)c1cc2nc(-c3cccs3)cc(C(F)(F)Cl)n2n1 do in these assays?
14-3-3g Raf: -1

How did CCOC(=O)c1cc2c(=O)n3ccccc3nc2n(CCCOC)c1=NC(=O)c1ccccc1F do in these assays?
14-3-3g Raf: 2

What do the screens show for `O=c1cc(CNC2CCCCC2)c2ccccc2[nH]1`?
14-3-3g Raf: -10

What do the screens show for `O=C(CCN1C(=O)c2ccccc2C1=O)NCc1ccccn1`?
14-3-3g Raf: 177*

How did O=C1C2C(c3ccccc3)OC3(C(=O)c4ccccc4C3=O)C2C(=O)N1c1ccc(F)c([N+](=O)[O-])c1 (stereo not given) do in these assays?
14-3-3g Raf: -9

How did O=C1c2ccc(N3Cc4ccccc4C3)cc2C(=O)N1c1ccccc1 do in these assays?
14-3-3g Raf: -10

Results for CCC1=Nc2cc(C(=O)NCCCN3CCCCC3C)ccc2Sc2ccc(C)cc21 (stereo not given) ?
14-3-3g Raf: -41

What do the screens show for `COC(=O)Cn1cc(C(=O)C2CC2)c2ccccc21`?
14-3-3g Raf: 50*

How did CCOC(=O)C1=C(C)N(c2ccccc2)C(C)=C(C(=O)OCC)C1c1cccc([N+](=O)[O-])c1 do in these assays?
14-3-3g Raf: 5

How did CCSc1c(C(N)=O)ccc2c1C(=O)c1ccccc1C2=O do in these assays?
14-3-3g Raf: -42

How did C=CCN=c1cc(-c2ccccc2)oc2ccc(C)cc12 do in these assays?
14-3-3g Raf: -12

What do the screens show for `CCOC(=O)c1ccc(N2CCCCC2)c(NC(=O)Nc2ccc(Cl)cc2)c1`?
14-3-3g Raf: -10

What do the screens show for `CCN1C(=O)c2cccc3c(S(=O)(=O)N4CCCc5ccccc54)ccc1c23`?
14-3-3g Raf: 33*

What do the screens show for `COc1ccc2nc3sc(C(=O)NC(C)C)cc3cc2c1`?
14-3-3g Raf: 9

How did CC(C)C1=CC23CCC4C(C)(C(=O)O)CCCC4(C)C2CC1C1C(=O)N(c2ccc(O)cc2)C(=O)C13 (stereo not given) do in these assays?
14-3-3g Raf: -24

Results for O=C(CSc1nccn1-c1cccc(Cl)c1)NC1CCCCC1 ?
14-3-3g Raf: -4

How did O=C(Cn1ncc2c(=O)oc3ccccc3c21)N1CCN(Cc2ccccc2)CC1 do in these assays?
14-3-3g Raf: -5

Results for O=C(NCc1cccnc1)c1cc2nc(-c3cccs3)cc(C(F)(F)Cl)n2n1 ?
14-3-3g Raf: 39*

How did O=S(=O)(Nc1cccc(NS(=O)(=O)c2ccccc2)n1)c1ccccc1 do in these assays?
14-3-3g Raf: -21

How did CC(C)CC1CCCC(CC(C)C)N1CCO (stereo not given) do in these assays?
14-3-3g Raf: -4

How did CC(=O)c1ccc(NC(=O)C2CC(=O)N(c3ccc(C(C)C)cc3)C2)cc1 (stereo not given) do in these assays?
14-3-3g Raf: 1

How did O=C(Nc1ncc(S(=O)(=O)c2ccc([N+](=O)[O-])cc2)s1)c1ccc(S(=O)(=O)N2CCOCC2)cc1 do in these assays?
14-3-3g Raf: -11
